Measured values taken from article PMC7862700, “An all-to-all approach to the identification of sequence-specific readers for epigenetic DNA modifications on cytosine”.

Key:
Assay in all cases: DAPPL (digital affinity profiling via proximity ligation, sequencing); 10 mM Tris-HCl pH 7.5, 50 mM NaCl, 1 mM DTT, 4% glycerol, room temperature, 30 min; GST-TFs on glutathione beads, 16-mer random dsDNA library, 0.1% formaldehyde crosslink after washing; high values mean tight binding
FEV = biological target: T1, FEV (Homo sapiens, UniProt Q99581 1-238); details: protein: recombinant; tags: N-terminal GST; dsDNA, one strand shown
T1 sequence: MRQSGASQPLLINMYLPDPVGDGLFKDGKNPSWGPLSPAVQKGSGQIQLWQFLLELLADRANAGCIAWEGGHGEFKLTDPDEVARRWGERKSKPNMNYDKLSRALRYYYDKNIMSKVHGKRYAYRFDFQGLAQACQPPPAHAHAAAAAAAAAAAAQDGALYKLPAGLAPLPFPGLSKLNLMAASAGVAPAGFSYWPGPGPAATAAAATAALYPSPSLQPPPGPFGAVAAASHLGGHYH
Procedure, shortened: (§1)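 Human transcription factors fused to GST were expressed in yeast, captured on glutathione beads, given DNA barcodes and pooled with a GST-only negative control. Pools were incubated with 200 nmole of a 16-mer random double-stranded DNA library in Tris/NaCl/DTT/glycerol buffer at room temperature for 30 min. They were then washed, crosslinked with 0.1% formaldehyde, proximity-ligated (BsaI/T4 ligase, 1 h, 37 °C), PCR-amplified and sequenced on an Illumina NextSeq500. Binding signal is each 6-mer's read frequency for a factor divided by its frequency for the GST control.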

ETV5 = ETV5 (Homo sapiens, UniProt P41161 1-510); details: protein: recombinant; tags: N-terminal GST; dsDNA, one strand shown
Procedure, shortened: as §1

HSF1 = HSF1 (Homo sapiens, UniProt Q00613 1-529); details: protein: recombinant; tags: N-terminal GST; chain copies: 3; dsDNA, one strand shown
Procedure, shortened: as §1

SPIC = biological target: T2, SPIC (Homo sapiens, UniProt Q8N5J4 1-248); details: protein: recombinant; tags: N-terminal GST; dsDNA, one strand shown
T2 sequence: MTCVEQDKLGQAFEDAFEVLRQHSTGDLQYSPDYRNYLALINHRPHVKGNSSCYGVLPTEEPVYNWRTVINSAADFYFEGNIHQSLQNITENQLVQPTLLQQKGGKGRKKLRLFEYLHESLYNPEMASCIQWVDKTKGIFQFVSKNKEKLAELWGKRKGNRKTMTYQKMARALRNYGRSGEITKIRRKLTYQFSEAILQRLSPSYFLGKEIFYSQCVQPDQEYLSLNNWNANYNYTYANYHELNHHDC
Procedure, shortened: as §1

ELF4 = ELF4 (Homo sapiens, UniProt Q99607 1-663); details: protein: recombinant; tags: N-terminal GST; dsDNA, one strand shown
Procedure, shortened: as §1

ELK4 = biological target: T3, ELK4 (Homo sapiens, UniProt P28324-2 1-405); details: protein: recombinant; tags: N-terminal GST; dsDNA, one strand shown
T3 sequence: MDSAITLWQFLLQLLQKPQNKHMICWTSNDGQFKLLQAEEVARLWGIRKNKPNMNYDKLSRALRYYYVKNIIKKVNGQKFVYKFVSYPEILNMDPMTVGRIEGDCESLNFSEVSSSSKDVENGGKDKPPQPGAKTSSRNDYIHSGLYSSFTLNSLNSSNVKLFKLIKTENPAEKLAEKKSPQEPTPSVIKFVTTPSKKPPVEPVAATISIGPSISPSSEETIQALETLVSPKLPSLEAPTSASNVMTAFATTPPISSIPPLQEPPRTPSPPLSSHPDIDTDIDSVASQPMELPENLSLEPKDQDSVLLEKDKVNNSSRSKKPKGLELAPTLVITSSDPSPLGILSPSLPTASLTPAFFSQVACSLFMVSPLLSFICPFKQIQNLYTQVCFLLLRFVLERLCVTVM
Procedure, shortened: as §1

ETV2 = biological target: T4, ETV2 (Homo sapiens, UniProt O00321 1-342); details: protein: recombinant; tags: N-terminal GST; dsDNA, one strand shown
T4 sequence: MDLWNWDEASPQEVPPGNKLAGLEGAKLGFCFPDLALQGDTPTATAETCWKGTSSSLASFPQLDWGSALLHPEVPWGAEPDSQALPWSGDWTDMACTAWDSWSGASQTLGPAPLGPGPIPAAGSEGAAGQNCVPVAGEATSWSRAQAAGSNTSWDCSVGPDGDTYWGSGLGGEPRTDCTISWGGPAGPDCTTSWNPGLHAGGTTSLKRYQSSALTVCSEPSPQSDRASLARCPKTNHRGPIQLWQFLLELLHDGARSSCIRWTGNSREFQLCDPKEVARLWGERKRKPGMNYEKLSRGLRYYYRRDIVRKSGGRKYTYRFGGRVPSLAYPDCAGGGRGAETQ
Procedure, shortened: as §1

ELF3 = biological target: T5, ELF3 (Homo sapiens, UniProt P78545 1-371); details: protein: recombinant; tags: N-terminal GST; dsDNA, one strand shown
T5 sequence: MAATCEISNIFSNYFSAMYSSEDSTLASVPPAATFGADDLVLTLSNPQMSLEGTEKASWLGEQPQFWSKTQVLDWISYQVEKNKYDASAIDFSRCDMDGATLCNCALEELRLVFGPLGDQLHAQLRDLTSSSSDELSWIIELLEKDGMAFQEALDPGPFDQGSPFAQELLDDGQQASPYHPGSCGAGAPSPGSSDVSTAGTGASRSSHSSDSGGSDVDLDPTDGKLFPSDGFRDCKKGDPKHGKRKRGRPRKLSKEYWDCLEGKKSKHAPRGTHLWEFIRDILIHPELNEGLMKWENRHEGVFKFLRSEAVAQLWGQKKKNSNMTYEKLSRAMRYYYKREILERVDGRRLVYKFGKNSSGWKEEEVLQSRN
Procedure, shortened: as §1

CRX = CRX (Homo sapiens, UniProt O43186 1-299); details: protein: recombinant; tags: N-terminal GST; dsDNA, one strand shown
Procedure, shortened: as §1

ETV1 = ETV1 (Homo sapiens, UniProt P50549 1-477); details: protein: recombinant; tags: N-terminal GST; dsDNA, one strand shown
Procedure, shortened: as §1

ERF = biological target: T6, ERF (Homo sapiens, UniProt P50548 1-548); details: protein: recombinant; tags: N-terminal GST; dsDNA, one strand shown
T6 sequence: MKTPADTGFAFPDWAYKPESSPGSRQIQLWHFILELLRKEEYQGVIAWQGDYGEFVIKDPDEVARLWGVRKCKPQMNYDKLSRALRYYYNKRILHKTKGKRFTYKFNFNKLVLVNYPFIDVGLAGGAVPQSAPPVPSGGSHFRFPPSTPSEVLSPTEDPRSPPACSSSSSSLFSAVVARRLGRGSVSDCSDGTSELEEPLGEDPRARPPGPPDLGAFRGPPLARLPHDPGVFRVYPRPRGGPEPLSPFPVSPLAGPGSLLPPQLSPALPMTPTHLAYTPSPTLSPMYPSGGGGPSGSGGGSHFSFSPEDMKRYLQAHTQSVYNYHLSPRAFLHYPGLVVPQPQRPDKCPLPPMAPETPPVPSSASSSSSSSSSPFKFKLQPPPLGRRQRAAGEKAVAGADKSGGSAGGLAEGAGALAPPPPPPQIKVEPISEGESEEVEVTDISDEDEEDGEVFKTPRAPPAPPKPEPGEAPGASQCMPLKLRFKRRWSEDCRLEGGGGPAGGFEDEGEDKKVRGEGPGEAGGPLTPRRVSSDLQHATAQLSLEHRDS
Procedure, shortened: as §1

ETV3L = biological target: T7, ETV3L (Homo sapiens, UniProt Q6ZN32 1-361); details: protein: recombinant; tags: N-terminal GST; dsDNA, one strand shown
T7 sequence: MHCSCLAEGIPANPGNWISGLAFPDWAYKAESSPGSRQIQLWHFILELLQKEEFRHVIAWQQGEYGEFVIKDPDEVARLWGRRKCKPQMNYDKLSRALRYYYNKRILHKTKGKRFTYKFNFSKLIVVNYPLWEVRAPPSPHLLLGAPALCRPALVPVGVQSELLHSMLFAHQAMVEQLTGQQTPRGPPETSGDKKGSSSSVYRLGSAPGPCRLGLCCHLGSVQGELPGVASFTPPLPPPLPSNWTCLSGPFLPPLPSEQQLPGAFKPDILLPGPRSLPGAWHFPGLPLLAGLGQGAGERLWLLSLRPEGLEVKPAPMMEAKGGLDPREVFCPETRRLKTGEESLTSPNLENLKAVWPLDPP
Procedure, shortened: as §1

ETS2 = biological target: T8, ETS2 (Homo sapiens, UniProt P15036 1-469); details: protein: recombinant; tags: N-terminal GST; dsDNA, one strand shown
T8 sequence: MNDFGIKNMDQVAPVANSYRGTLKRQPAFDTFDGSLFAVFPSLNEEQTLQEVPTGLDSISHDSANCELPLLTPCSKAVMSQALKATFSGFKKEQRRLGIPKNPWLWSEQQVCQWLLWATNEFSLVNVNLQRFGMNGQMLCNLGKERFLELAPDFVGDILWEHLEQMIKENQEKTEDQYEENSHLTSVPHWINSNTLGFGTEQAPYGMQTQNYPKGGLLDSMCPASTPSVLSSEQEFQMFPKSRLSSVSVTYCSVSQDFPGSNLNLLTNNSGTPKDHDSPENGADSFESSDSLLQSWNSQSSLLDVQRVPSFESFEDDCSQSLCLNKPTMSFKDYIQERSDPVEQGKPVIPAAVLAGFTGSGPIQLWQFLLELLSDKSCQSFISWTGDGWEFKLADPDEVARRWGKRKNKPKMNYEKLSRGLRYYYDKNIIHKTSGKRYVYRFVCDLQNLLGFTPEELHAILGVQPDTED
Procedure, shortened: as §1

SPDEF = biological target: T9, SPDEF (Homo sapiens, UniProt O95238 1-335); details: protein: recombinant; tags: N-terminal GST; dsDNA, one strand shown
T9 sequence: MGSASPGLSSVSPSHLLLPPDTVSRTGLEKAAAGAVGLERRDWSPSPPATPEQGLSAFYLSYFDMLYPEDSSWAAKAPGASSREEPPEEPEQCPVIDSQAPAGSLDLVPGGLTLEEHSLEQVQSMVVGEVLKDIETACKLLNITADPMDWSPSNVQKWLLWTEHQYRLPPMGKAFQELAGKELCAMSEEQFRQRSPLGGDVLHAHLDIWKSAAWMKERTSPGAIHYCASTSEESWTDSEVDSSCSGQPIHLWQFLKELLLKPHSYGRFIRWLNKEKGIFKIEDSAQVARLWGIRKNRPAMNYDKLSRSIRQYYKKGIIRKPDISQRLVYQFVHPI
Procedure, shortened: as §1

ETV7 = biological target: T10, ETV7 (Homo sapiens, UniProt Q9Y603 1-341); details: protein: recombinant; tags: N-terminal GST; dsDNA, one strand shown
T10 sequence: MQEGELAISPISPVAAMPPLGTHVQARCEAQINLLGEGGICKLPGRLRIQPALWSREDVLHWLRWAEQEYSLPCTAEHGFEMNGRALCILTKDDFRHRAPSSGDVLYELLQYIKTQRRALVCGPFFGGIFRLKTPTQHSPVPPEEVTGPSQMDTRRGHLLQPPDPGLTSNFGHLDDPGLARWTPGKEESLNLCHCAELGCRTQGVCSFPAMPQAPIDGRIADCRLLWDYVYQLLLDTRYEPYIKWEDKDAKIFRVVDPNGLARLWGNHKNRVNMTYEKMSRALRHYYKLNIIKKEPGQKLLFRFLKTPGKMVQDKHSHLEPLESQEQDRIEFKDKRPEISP
Procedure, shortened: as §1

ELF5 = biological target: T11, ELF5 (Homo sapiens, UniProt Q9UKW6-2 1-255); details: protein: recombinant; tags: N-terminal GST; dsDNA, one strand shown
T11 sequence: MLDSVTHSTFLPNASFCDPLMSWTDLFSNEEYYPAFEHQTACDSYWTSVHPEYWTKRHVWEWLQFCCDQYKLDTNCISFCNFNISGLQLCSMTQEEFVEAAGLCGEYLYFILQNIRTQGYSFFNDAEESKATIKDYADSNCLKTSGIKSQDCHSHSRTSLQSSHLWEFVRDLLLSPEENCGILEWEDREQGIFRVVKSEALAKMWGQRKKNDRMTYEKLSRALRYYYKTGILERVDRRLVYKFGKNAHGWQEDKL
Procedure, shortened: as §1

ETV3 = biological target: T12, ETV3 (Homo sapiens, UniProt P41162-2 1-143); details: protein: recombinant; tags: N-terminal GST; dsDNA, one strand shown
T12 sequence: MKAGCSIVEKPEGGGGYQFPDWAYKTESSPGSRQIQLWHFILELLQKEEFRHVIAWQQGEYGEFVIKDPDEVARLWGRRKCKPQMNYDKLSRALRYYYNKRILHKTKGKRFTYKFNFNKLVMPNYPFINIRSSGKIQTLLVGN
Procedure, shortened: as §1

ETV6 = ETV6 (Homo sapiens, UniProt P41212 1-452); details: protein: recombinant; tags: N-terminal GST; dsDNA, one strand shown
Procedure, shortened: as §1

Sequence of HSF1 (Q00613 whole entry): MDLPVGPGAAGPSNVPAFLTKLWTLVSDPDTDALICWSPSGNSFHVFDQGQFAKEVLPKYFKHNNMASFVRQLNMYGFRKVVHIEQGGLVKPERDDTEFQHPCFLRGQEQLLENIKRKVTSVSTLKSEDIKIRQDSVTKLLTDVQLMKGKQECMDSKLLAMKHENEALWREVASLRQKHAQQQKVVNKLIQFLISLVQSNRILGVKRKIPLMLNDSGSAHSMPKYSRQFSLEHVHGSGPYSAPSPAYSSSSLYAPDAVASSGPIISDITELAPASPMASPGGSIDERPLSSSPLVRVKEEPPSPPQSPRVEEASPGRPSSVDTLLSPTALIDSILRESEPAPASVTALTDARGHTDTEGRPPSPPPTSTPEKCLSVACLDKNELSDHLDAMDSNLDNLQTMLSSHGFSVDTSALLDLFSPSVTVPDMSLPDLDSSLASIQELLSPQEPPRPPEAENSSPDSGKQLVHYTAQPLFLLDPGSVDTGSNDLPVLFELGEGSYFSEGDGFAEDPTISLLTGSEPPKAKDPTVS
Sequence of ETV6 (P41212 whole entry): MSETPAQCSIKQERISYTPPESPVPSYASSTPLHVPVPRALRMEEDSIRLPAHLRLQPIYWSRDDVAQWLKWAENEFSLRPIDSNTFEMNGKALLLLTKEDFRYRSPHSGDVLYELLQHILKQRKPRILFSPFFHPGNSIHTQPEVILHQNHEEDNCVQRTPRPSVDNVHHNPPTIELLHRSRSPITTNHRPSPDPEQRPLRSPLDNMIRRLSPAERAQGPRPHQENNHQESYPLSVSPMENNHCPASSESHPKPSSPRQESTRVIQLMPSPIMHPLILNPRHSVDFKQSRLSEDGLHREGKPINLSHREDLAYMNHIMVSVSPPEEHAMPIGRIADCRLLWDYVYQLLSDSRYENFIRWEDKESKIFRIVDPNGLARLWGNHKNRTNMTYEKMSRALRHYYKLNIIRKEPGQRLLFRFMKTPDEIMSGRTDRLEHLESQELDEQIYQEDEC
Sequence of ETV5 (P41161 whole entry): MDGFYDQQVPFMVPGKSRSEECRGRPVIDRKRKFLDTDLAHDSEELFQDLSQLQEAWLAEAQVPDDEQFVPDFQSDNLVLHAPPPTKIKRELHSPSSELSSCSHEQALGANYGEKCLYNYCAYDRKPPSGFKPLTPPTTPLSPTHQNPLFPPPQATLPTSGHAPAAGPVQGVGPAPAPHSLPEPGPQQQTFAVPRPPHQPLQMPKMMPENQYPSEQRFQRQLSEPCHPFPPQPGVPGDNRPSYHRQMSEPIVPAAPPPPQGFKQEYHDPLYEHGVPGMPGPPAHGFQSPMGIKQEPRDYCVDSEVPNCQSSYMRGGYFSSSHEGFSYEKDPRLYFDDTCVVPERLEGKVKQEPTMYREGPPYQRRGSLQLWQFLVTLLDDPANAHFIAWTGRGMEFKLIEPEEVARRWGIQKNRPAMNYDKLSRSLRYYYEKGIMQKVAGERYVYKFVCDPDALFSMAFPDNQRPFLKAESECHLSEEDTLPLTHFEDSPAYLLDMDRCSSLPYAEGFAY
Sequence of ELF4 (Q99607 whole entry): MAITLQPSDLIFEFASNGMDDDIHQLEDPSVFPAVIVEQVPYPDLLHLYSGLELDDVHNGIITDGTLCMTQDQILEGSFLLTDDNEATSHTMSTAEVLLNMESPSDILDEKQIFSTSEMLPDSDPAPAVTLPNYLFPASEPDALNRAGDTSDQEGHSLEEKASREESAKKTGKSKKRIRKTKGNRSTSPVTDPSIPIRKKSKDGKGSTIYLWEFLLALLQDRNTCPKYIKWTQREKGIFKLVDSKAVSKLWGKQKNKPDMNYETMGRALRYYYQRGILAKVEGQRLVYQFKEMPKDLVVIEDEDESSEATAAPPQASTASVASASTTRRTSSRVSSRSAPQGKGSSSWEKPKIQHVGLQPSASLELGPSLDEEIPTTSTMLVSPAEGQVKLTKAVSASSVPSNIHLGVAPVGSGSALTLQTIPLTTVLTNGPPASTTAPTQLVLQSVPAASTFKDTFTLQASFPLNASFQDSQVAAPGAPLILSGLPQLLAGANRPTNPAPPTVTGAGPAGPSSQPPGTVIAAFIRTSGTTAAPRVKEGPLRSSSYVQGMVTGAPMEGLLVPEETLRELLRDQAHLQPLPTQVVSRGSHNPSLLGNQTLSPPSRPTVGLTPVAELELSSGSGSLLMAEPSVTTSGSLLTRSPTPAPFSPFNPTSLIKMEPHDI
Sequence of CRX (O43186 whole entry): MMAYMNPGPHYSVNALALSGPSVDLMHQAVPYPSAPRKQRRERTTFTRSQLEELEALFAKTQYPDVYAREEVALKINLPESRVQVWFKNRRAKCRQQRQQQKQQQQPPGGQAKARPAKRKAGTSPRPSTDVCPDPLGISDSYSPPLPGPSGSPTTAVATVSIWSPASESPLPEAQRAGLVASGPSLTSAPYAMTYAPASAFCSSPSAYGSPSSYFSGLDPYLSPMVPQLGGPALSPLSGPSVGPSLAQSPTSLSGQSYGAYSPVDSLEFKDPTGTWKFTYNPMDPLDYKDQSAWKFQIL
Sequence of ETV1 (P50549 whole entry): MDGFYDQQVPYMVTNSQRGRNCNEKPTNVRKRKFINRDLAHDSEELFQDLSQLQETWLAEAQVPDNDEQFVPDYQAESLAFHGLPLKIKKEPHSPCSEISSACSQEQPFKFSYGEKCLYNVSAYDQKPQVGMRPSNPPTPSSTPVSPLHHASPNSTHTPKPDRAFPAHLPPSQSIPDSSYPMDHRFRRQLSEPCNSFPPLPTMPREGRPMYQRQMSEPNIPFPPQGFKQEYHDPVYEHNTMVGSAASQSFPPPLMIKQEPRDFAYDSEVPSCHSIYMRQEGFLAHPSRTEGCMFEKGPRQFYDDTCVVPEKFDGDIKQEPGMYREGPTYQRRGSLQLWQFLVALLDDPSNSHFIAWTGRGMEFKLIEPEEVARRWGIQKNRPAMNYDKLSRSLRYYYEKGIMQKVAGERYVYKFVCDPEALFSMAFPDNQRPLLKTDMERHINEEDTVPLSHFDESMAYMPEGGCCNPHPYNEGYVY

TAACAC
binding signal (FEV): 1.24 fold enrichment (6-mer frequency, TF over GST control) | binding signal (ETV5): 1.23 fold enrichment (6-mer frequency, TF over GST control) | binding signal (HSF1): 1.2 fold enrichment (6-mer frequency, TF over GST control) | binding signal (SPIC): 1.39 fold enrichment (6-mer frequency, TF over GST control) | binding signal (ELF4): 1.26 fold enrichment (6-mer frequency, TF over GST control) | binding signal (ELK4): 1.32 fold enrichment (6-mer frequency, TF over GST control) | binding signal (ETV2): 1.15 fold enrichment (6-mer frequency, TF over GST control) | binding signal (ELF3): 1.16 fold enrichment (6-mer frequency, TF over GST control) | binding signal (CRX): 1.56 fold enrichment (6-mer frequency, TF over GST control) | binding signal (ETV1): 1.19 fold enrichment (6-mer frequency, TF over GST control) | binding signal (ERF): 1.22 fold enrichment (6-mer frequency, TF over GST control) | binding signal (ETV3L): 1.24 fold enrichment (6-mer frequency, TF over GST control) | binding signal (ETS2): 1.29 fold enrichment (6-mer frequency, TF over GST control) | binding signal (SPDEF): 1.28 fold enrichment (6-mer frequency, TF over GST control) | binding signal (ETV7): 1.21 fold enrichment (6-mer frequency, TF over GST control) | binding signal (ELF5): 1.2 fold enrichment (6-mer frequency, TF over GST control) | binding signal (ETV3): 1.22 fold enrichment (6-mer frequency, TF over GST control) | binding signal (ETV6): 1.19 fold enrichment (6-mer frequency, TF over GST control)
